{
  "source": "PubChem BioAssay (NCATS)",
  "note": "“And” between values parts separate entries of the source, which are not always exact repeats. Identical values can stand only once. Results filed as inconclusive are left out. The source made the active and inactive calls. Calls come from the whole dose curve; as a rule, active = well fitted inhibition curve with a large enough effect in the signal ratio, with a control signal flat (not every such curve was filed as active); inconclusive = small, poorly fitted or top-dose-only effect, or effect the other way, or a change in a side signal; inactive = flat fitted curve, though single readings scatter; the % refers to the signal ratio. % is set by controls: 0 for no effect and ±100 for the full control effect.",
  "data": [
    {"target": "Thyroid hormone receptor beta (Homo sapiens) (UniProt P10828)", "sequence (P10828 whole entry, looked up)": "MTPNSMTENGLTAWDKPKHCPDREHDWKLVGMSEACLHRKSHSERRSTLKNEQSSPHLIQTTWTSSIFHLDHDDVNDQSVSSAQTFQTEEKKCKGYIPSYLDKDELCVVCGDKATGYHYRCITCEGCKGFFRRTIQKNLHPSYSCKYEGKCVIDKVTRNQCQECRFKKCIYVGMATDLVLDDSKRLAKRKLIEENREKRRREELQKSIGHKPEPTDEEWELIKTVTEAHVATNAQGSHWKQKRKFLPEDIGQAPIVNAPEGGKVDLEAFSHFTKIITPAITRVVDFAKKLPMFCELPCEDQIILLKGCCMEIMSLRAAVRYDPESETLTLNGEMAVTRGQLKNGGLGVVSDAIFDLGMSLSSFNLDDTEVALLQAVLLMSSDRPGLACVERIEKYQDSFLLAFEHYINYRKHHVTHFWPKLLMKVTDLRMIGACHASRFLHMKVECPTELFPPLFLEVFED", "assay": "qHTS assay for small molecule antagonists of thyroid hormone receptor beta signaling (AID 588547);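 note: cells stimulated with 0.4 nM T3 agonist during compound exposure; series mostly up to about 77 µM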", "details": "TR-UAS-bla HEK293, beta-lactamase ratio, antagonist mode, 18 h", "from_the_text": "NIH Chemical Genomics Center [NCGC] U.S. Environmental Protection Agency [EPA] National Institutes of Environmental Health Sciences [NIEHS] National Toxicology Program [NTP] NCGC Assay Overview Thyroid hormone receptor (TR) belongs to nuclear hormone receptor superfamily. There are two subtypes for TR: TR-alpha and TR-beta. TR-beta plays a major role in regulating plasma cholesterol levels and it mediates the biological activities of thyroid hormone. Screening environmental chemicals on TR-beta signaling will provide important information for the mechanism of compound action.\nNCGC Assay Protocol Summary Using a beta-lactamase reporter-gene under control of the TR response element, a cell-based assay [GeneBLAzer TR-UAS-bla-GripTite assay developed by Invitrogen] was used to measure TR-beta signaling in antagonist mode. TR-UAS-bla-GripTite HEK 293 cells were used with assay medium containing 2% charcoal/dextran FBS, 0.1 mM NEAA and 1 mM sodium pyruvate. The assay was performed in clear bottom black Greiner 1536-well plates. Library compounds were measured for their ability to inhibit the reporter gene activity. Compounds were screened in a titration series in 1536-well format. The fluorescence intensity (405 nm excitation, 460/530 nm emission) was measured using an EnVision plate reader. […] Concentration-response titration points for each compound were fitted to the Hill equation yielding concentrations of half-maximal inhibition (IC50) and maximal response (efficacy) values. qHTS protocol for TR-beta beta-lactamase assay in antagonist mode [Step] [Parameter] [Value] [Description] 1. Reagent; 5 uL; 2500 cells/well 2. Incubation; 37 C for 4 hrs 3. Compounds; 23 nL; 0.59 nM to 92 uM 4. Controls (DMSO); 23 nL 5. Agonist (Stimulator); 1uL; T3 at 0.4nM (final) concentrations 6. Incubation; 37 C for 18 hrs 7. Detection reagent; 1 uL of CCF4-dye 8. Incubation; RT for 2 hrs 9. Detection; Fluorescence; Envision plate reader", "values": [
      {"smiles": "Brc1cccc(-c2ccccc2)c1", "activity change % (negative = inhibition)": "0.106% (inactive)"},
      {"smiles": "CCCCCCCCCCCCCl", "activity change % (negative = inhibition)": "-6.1% (inactive)"},
      {"smiles": "CC(C#N)CCC#N", "note": "(stereo not given)", "activity change % (negative = inhibition)": "9.23% (inactive)"},
      {"smiles": "CCCCCOC(=O)c1ccccc1C(=O)OCCCCC", "activity change % (negative = inhibition)": "15.4% (inactive) and 2.77% (inactive)"},
      {"smiles": "CCOC(=O)CC(SP(=O)(OC)OC)C(=O)OCC", "note": "(stereo not given)", "activity change % (negative = inhibition)": "-9.27% (inactive) and -19.3% (inactive)"},
      {"smiles": "BrC(Br)Br", "activity change % (negative = inhibition)": "-8.09% (inactive)"},
      {"smiles": "CN=C=O", "activity change % (negative = inhibition)": "-7.41% (inactive)"},
      {"smiles": "CN(C)C(=O)Nc1cccc(C(F)(F)F)c1", "activity change % (negative = inhibition)": "-7.4% (inactive) and -5.84% (inactive)"},
      {"smiles": "c1ccoc1", "activity change % (negative = inhibition)": "20.3% (inactive)"},
      {"smiles": "C(CCOCC1CO1)COCC1CO1", "note": "(stereo not given)", "activity change % (negative = inhibition)": "16.3% (inactive)"},
      {"smiles": "Cc1ccc2c(c1N)C(=O)c1ccccc1C2=O", "activity change % (negative = inhibition)": "1.36% (inactive)"},
      {"smiles": "C=C(Cl)CSC(=S)N(CC)CC", "activity change % (negative = inhibition)": "0.68% (inactive)"},
      {"smiles": "Nc1cc(Cl)cc(C(=O)O)c1Cl", "activity change % (negative = inhibition)": "-1.41% (inactive)"},
      {"smiles": "O=[N+]([O-])c1cc(Cl)c(Cl)cc1Cl", "activity change % (negative = inhibition)": "5.06% (inactive)"},
      {"smiles": "ClCc1ccccc1", "activity change % (negative = inhibition)": "2.64% (inactive)"},
      {"smiles": "CCNCC", "activity change % (negative = inhibition)": "15.3% (inactive)"},
      {"smiles": "Nn1cnnc1", "activity change % (negative = inhibition)": "12.8% (inactive)"},
      {"smiles": "CN(C)C(=O)Nc1ccc(Cl)cc1", "activity change % (negative = inhibition)": "-0.766% (inactive)"},
      {"smiles": "C=CCCl", "activity change % (negative = inhibition)": "-1.64% (inactive)"},
      {"smiles": "ClCCBr", "activity change % (negative = inhibition)": "0.0673% (inactive)"},
      {"smiles": "ClCC(Br)CBr", "note": "(stereo not given)", "activity change % (negative = inhibition)": "6.39% (inactive)"},
      {"smiles": "NNC(N)=S", "activity change % (negative = inhibition)": "4.76% (inactive)"},
      {"smiles": "CC(C)[C@]12CC(=O)[C@H](C)[C@H]1C2", "activity change % (negative = inhibition)": "-3.76% (inactive) and 6.48% (inactive)"},
      {"smiles": "S=C1NCCN1", "activity change % (negative = inhibition)": "-23.2% (inactive) and -6.83% (inactive)"},
      {"smiles": "Cc1ccc([N+](=O)[O-])cc1", "activity change % (negative = inhibition)": "0.221% (inactive)"},
      {"smiles": "O=C(O)C(Br)Br", "activity change % (negative = inhibition)": "8.3% (inactive)"},
      {"smiles": "CCOC(=O)CBr", "activity change % (negative = inhibition)": "-6.62% (inactive)"},
      {"smiles": "CCCCC(CC)COC(=O)c1ccc(C(=O)OCC(CC)CCCC)c(C(=O)OCC(CC)CCCC)c1", "note": "(stereo not given)", "activity change % (negative = inhibition)": "11.5% (inactive)"},
      {"smiles": "CN1CSC(=S)N(C)C1", "activity change % (negative = inhibition)": "21.7% (inactive) and -19% (inactive)"},
      {"smiles": "C=CC(=O)OCC(CC)CCCC", "note": "(stereo not given)", "activity change % (negative = inhibition)": "-10.5% (inactive) and 4.22% (inactive)"},
      {"smiles": "Brc1ccc(Oc2ccc(Br)cc2Br)c(Br)c1", "activity change % (negative = inhibition)": "4.48% (inactive)"},
      {"smiles": "C=C(C)CCl", "activity change % (negative = inhibition)": "-0.864% (inactive)"},
      {"smiles": "CC(C)C#N", "activity change % (negative = inhibition)": "-3.27% (inactive)"},
      {"smiles": "Clc1ccccc1", "activity change % (negative = inhibition)": "8.57% (inactive)"},
      {"smiles": "COc1cc(-c2ccc(N)c(OC)c2)ccc1N", "activity change % (negative = inhibition)": "4.52% (inactive) and 5.28% (inactive) and -5.71% (inactive)"},
      {"smiles": "Cc1cc(Cl)ccc1O", "activity change % (negative = inhibition)": "-9.26% (inactive)"},
      {"smiles": "Cc1cnc[nH]1", "activity change % (negative = inhibition)": "8% (inactive)"},
      {"smiles": "C=CC(=O)OC", "activity change % (negative = inhibition)": "-6.86% (inactive)"},
      {"smiles": "CCOP(=O)(OCC)OCC", "activity change % (negative = inhibition)": "-0.564% (inactive) and 12.2% (inactive)"},
      {"smiles": "O=C(O)c1cccc(Cl)c1", "activity change % (negative = inhibition)": "7.72% (inactive)"}
    ]}
  ]
}
